Screening results from PubChem BioAssay.
KB-V1 cytotox: KB-V1 MDR subline cytotoxicity | KB-V1 MDR cells viability, CellTiter-Glo, 72 h | Potency, µM (series often up to 46.1 µM), hits mostly cytotoxic | 400,000 tested, 3.4% active; further: potency means the concentration at half of the fitted maximal effect; nearly all actives have a fitted effect of over 60% in size
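Cytotoxicity toward P-gp-expressing KB-V1 cells was determined as loss of CellTiter-Glo luminescence after 72 h at 37 degrees C. Compounds were tested in quantitative HTS format across a concentration range, with curves fitted to normalized data.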
KB-3-1 tox: KB-3-1 parental cell cytotoxicity; KB-3-1 viability, CellTiter-Glo ATP luminescence, 72 h; Potency, µM (top dose mostly 46.1 µM), actives largely listed as cytotoxic; 400,000 tested, 1.4% active; AID 1347075; further: potency means the concentration at half of the fitted maximal effect; nearly all actives have a fitted effect of over 60% in size
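72 h, 37 °C compound treatment of KB-3-1 parental cells; CellTiter-Glo added, 10 min, luminescence read. Data corrected against DMSO-only plates and normalized before curve fitting.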
HT1080-NT tox: kills 2HG-producing HT-1080-NT fibrosarcoma cells | HT-1080-NT fibrosarcoma viability, CellTiter-Glo ATP luminescence, 48 h | Potency, µM (titrated, usually from 46.1 µM), for inactives: at the top dose activity, negative = less viability, actives largely listed as cytotoxic | 360,000 tested, 1.6% active;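 further: NT is the 2HG producing partner of a matched IDH1 knockdown line; potency means the concentration at half of the fitted maximal effect; 0% = DMSO-treated cells and -100% = media-only wells without cells; nearly all actives have a fitted effect of over 55% in size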
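Luminescent CellTiter-Glo readout after 48 hours of compound exposure at 37 degrees C defined viability of HT-1080-NT cells. Activity was normalized to DMSO wells and cell-free media wells; concentration-response curves were fitted and assigned curve classes.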
HT1080 IDH1KD tx: HT-1080 IDH1 knockdown cell toxicity (counter line); Potency, µM (highest dose often 46.1 µM), inactives show at the highest dose activity, negative = toxicity, usual class: cytotoxic; 360,000 tested, 2% active; HT-1080 IDH1 knockdown viability, ATP luminescence, 48 h;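 further: potency means the concentration at half of the fitted maximal effect; 0% = DMSO wells and -100% = cell-free medium wells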
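Luminescent ATP read-out (CellTiter-Glo, 10 min at room temperature) after 48 h compound exposure at 37 °C gave viability of IDH1-knockdown HT-1080 cells. Activity was normalised to DMSO and cell-free wells, then fitted as concentration-response curves.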
IL-1B inflam inh: blocks inflammasome-driven IL-1 beta release; AID 743279; 360,000 tested, 4.7% active; THP-1 LPS/ATP IL-1B secretion, AlphaLISA, 16 h; hits give low values; activity change, % at 57.5 µM; in the data active means activity change below about -50%; inconclusive means mostly about -30% to -49%
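THP-1 cells pretreated 1 hr with compounds (up to 57.5 uM final), then stimulated with LPS (250 ng/mL final) plus ATP (1.25 mM final); secreted IL-1B measured by AlphaLISA after 16 hr, decreased signal indicating inhibition.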
* marks the source's active call; other numbers are inactive results; i = inactive; ? = inconclusive; · = not tested or not shown. Rows were chosen to be rich in hits. Some 8.8% of all compounds tested hit in one or more screens of this group. Unless noted, the call rests on the fitted dose curve; in most records, active means well fitted curve in the direction sought with a large enough effect; inconclusive means small, poorly fitted or top-dose-only effect, or another doubt; inactive means no such curve, though single readings can be large; an effect the other way counts as inactive or inconclusive. Unless noted, on the % scale 0 is the no-effect control and ±100 the full control effect.

SMILES	KB-V1 cytotox	KB-3-1 tox	HT1080-NT tox	HT1080 IDH1KD tx	IL-1B inflam inh
COc1ccc(Cl)cc1NC(=O)COC(=O)C1COc2ccccc2O1 (stereo not drawn)	i	i	1%	7%	26
COc1ccc(S(=O)(=O)NCc2ccc(C(=O)N3CCN(Cc4ccccc4)CC3)cc2)cc1	i	i	-2%	-15%	-26
O=C(O)C(Cc1cn[nH]n1)=NO	i	i	9%	4%	12
O=C(Nc1cccc(F)c1)N1CCc2nc(NCc3cccc(Oc4ccccc4)c3)ncc2C1	18µM*	?	23µM*	?	75
COCCN(C(=O)COC(=O)c1ccccc1NCc1ccco1)c1c(N)n(Cc2ccccc2)c(=O)[nH]c1=O	i	i	-1%	0%	-1
COC(=O)c1ccc(NC(=O)c2cc(-c3ccccn3)nc3ccccc23)cc1	i	i	4%	18%	19
O=C1CC(c2ccccc2)Cc2nc(N3CCc4ccccc4C3)ncc21 (stereo not drawn)	i	i	-7%	-2%	8
COc1ccc(C(=O)NNC(=O)C(=O)NC2CCCCC2)cc1	i	i	-25%	-4%	-5
Cc1cccc(Nc2nc(N)c([N+](=O)[O-])c(N3CCCC(C)C3)n2)c1 (stereo not drawn)	?	?	?	?	-103*
O=C(CC1C(=O)NCCN1CC1CCCCC1)NCc1ccc(F)cc1F (stereo not drawn)	i	i	-16%	-6%	-66*
CCCNC(=O)c1cc(-c2ccco2)on1	?	i	-30%	?	-57*
CCCCCNc1nc(N2CCCC2)c2c(c1C#N)CCN(C)C2	23µM*	?	29µM*	?	-51*
O=C1NC(=O)C(Cc2c[nH]c3ccccc23)N1 (stereo not drawn)	i	i	9%	-1%	21
Cn1ccsc1=NC(=O)c1ccc(S(C)(=O)=O)c([N+](=O)[O-])c1	·	·	-16%	?	-110*
COc1ccccc1C1NC(c2ccc3c(c2)OCO3)=CC(c2ccccc2O)N1 (stereo not drawn)	i	i	·	·	·
CC(=O)c1ccc(C(=O)N(CCCN(C)C)c2nc3c(C)c(C)ccc3s2)cc1	i	i	·	·	·
COc1ccccc1C(NC(=O)C1CCN(CCOc2ccc3ccccc3c2)CC1)c1ccccn1 (stereo not drawn)	i	i	18µM*	18µM*	?
O=C(C#Cc1ccccc1)Nc1cccc(F)c1	?	23µM*	?	3.7µM*	-106*
CC(C)N1C(=O)S/C(=C/c2ccc(Sc3nc4ccccc4[nH]3)o2)C1=O	23µM*	?	-4%	?	-79*
Cn1c(=O)c2c(-c3ccccc3)n(-c3cc(Cl)c([N+](=O)[O-])cc3O)cc2n(C)c1=O	i	i	-2%	0%	52
CCOc1ccc(NS(=O)(=O)c2cc(NC(=O)c3ccc(C)cc3)ccc2Cl)cc1	0.82µM*	?	2.3µM*	3.7µM*	-3
COc1ccc(Br)cc1CN1CCCC(C(=O)N2CCCCCC2)C1 (stereo not drawn)	?	?	-24%	-24%	-57*
CCCn1nc(NS(=O)(=O)c2cccc3nonc23)c2cc3cc(C)ccc3nc21	i	i	-9%	-1%	-87*
Cc1ccc(C)c(S(=O)(=O)N2CCN(C(=O)c3sccc3C)CC2)c1	9.2µM*	i	7%	6%	?
O=C1C(Cl)=C(Nc2cccc(O)c2)C(=O)N1Cc1ccccc1	i	i	?	?	-98*
O=[N+]([O-])c1cccc(S(=O)(=O)NCCCn2ccnc2)c1	?	i	?	10%	-3
Brc1ccc(-c2nc3c4ccccc4ccn3c2Cc2ccccc2)cc1	i	i	-2%	-1%	53
COc1ccc(CN(C(=O)c2cccs2)C(C(=O)NC2CCCCC2)c2ccc3ncccc3c2)cc1 (stereo not drawn)	?	i	0%	-17%	0
CCN(c1ccccc1)S(=O)(=O)c1cc(NC(=O)Nc2ccccc2C#N)ccc1Cl	i	i	-11%	-22%	-10
O=C(NC(NC(=S)N1CCOCC1)C(Cl)(Cl)Cl)c1cccc2ccccc12 (stereo not drawn)	16µM*	i	14%	-1%	-27
